# Screens from PubChem BioAssay.
# The list is not random: actives were taken first. Their share in the collection is about 3%.
# SENP8 block-1: human SENP8 protease inhibitors, primary screen, biochemical, fluorescence, Nedd8 protein substrate, uHTS | Sentrin-specific protease 8 (Homo sapiens), Q96LD8 | recombinant SENP8 | inhibition, % at 20 µM | 0.64% of 360,000 active | AID 602440, 2012; in the data active means inhibition mostly above about 40%, no sharp cut-off; inactive means mostly below about 27%
# Target sequence (Q96LD8 whole entry, looked up): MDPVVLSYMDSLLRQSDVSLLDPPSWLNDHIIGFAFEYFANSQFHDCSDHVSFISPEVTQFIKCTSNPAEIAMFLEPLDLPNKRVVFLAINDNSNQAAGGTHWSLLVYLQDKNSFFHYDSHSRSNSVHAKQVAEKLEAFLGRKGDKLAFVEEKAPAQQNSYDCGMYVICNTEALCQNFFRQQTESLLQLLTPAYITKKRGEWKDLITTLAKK
# TRAIL sens C8: viability loss with TRAIL in NB7+C8 cells, primary screen, TRAIL sensitizer project, cell-based, ATPlite luminescence. inhibition (viability loss, TRAIL sensitization), % at 10 µM. 1% of 360,000 active;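 active means compounds causing at least 50% loss of cell viability in the single-dose screen, relative to plate controls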
# SENP8 block-2: SENP8 protease inhibitors, primary screen, biochemical, luminescence; AID 2540, 2010; inhibition, % at 10 µM; 1.2% of 330,000 active; purified SENP8, Z-RLRGG-aminoluciferin cleavage; in the data active means inhibition above about 50%
# PPC-1+TRAIL kill: compounds killing PPC-1 cancer cells with TRAIL present, primary screen, TRAIL potentiator project, ATPLite luminescence, uHTS. PPC-1 cells + TRAIL, ATPLite viability luminescence. cell killing (% activity), % at 4 µM or 5 µM. 0.41% of 220,000 active. AID 1443, 2008;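 active means cell killing above 50% in the first pass at 4 µM, then a duplicate retest at 5 µM averaging 50% or more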;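 further: plate controls were cells with TRAIL plus DMSO for no effect and medium-only wells lacking cells for full effect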
# SENP6 inh: SENP6 protease inhibitors, primary screen, biochemical, luminescence, uHTS. Sentrin-specific protease 6 (Homo sapiens), Q9GZR1. Recombinant SENP6 catalytic domain, aminoluciferin luminescence. inhibition, % at 10 µM. 1.8% of 330,000 active. AID 2599, 2010;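 active means inhibition above about 50% at the single tested dose, limit read from the data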;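 further: plate controls were DMSO wells with enzyme for no effect and DMSO wells lacking enzyme for full effect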
# SENP7 inh: SENP7 protease inhibitors, primary screen, biochemical, luminescence, uHTS; Sentrin-specific protease 7 (Homo sapiens), Q9BQF6; recombinant SENP7, Z-RLRGG-aminoluciferin luminescence, 40 min; inhibition, % at 5 µM; 1.5% of 330,000 active; AID 434973, 2010;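 active means inhibition above about 50% at the single test dose, limit read from the data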;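 further: plate controls were DMSO with enzyme for no effect and no enzyme buffer wells for full effect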
# Target sequence (Q9BQF6 706-1050 limits assumed): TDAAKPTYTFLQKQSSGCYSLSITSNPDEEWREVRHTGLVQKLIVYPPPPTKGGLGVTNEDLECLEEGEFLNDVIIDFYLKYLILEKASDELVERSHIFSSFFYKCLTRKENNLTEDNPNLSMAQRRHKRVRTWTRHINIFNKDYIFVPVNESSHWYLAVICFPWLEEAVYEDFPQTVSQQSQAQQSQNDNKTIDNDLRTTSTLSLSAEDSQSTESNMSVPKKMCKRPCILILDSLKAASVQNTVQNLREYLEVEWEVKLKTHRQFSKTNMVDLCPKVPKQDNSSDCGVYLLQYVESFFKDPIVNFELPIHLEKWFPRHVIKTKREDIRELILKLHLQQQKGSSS
# Starred values were filed as active, the others as inactive; i = inactive; · = no result shown.
SMILES,SENP8 block-1,TRAIL sens C8,SENP8 block-2,PPC-1+TRAIL kill,SENP6 inh,SENP7 inh
CCc1ccc(C2=NNC(=Nc3cccc(S(=O)(=O)N(C)C)c3)SC2)cc1,-27,71*,-9,2,-6,6
C/C(=N\NC(=O)c1ccc(O)cc1)c1cccc(NC(=O)c2ccc(Cl)cc2)c1,7,66*,-12,·,-26,-6
CCn1c(CNc2ccc(OC)cc2)nnc1SCC(=O)N1CCCc2ccccc21,34,7,-8,-16,-12,0
CCN(CC)c1ccc(NC(=S)NC(=O)c2ccco2)cc1,21,13,-2,·,5,0
COc1ccc(/C=C/c2nc3ccccc3n2Cc2ccccc2OC)cc1,-414,78*,-9,35,0,-3
Cc1ccc(-n2nnnc2SCC(=O)N2CCc3ccccc3C2)cc1,41*,-8,14,8,12,10
O=C(Nc1ccc(O)cc1)c1ccc2c(c1)C(=O)N(Cc1ccccc1)C2=O,8,63*,1,·,-10,-5
OCCSc1nc2ccccc2n1CCOc1ccccc1,15,8,0,2,10,-6
CC1(C(=O)N2Cc3ccccc3C2)CCN1C(=O)C1(c2ccc(Cl)cc2)CC1 (stereo not given),1,4,·,·,·,·
CC(C)(C)c1ccc(C(=O)Nc2cccc(-n3cnnn3)c2)cc1,11,71*,-5,·,-9,-14
O=C1C(NS(=O)(=O)c2cccs2)=C(N2CCN(c3ccccc3)CC2)C(=O)c2ccccc21,69*,2,5,24,9,11
COc1ccc(C(=O)Nc2ccccc2C(=O)Nc2ccncc2)cc1,-342,65*,0,·,8,5
COc1ccc(Nc2nc(-c3ccccc3)nc3ccccc23)cc1S(=O)(=O)N1CCOCC1,-443,48*,-7,23,-3,-7
Cn1c(O)c(C=Nc2ccc(N3CCOCC3)cc2)c(=O)n(C)c1=S,10,-1,·,-1,·,·
COc1ccc(C(=O)Nc2ccccc2C(=O)Nc2ccccc2C(=O)O)cc1,-15,59*,-16,·,23,-12
Cc1nc(SCC(=O)Nc2cc(C(N)=O)cc(C(N)=O)c2)c2c(C)c(C)sc2n1,-1,-3,-3,1,0,7
Cc1ccc([N+](=O)[O-])cc1CN1CCN(c2ncc(Cc3ccccc3)cn2)CC1,26,-12,·,·,·,·
CCC1(CC)SCCNC1=O,11,-7,·,·,·,·
O=c1cc(-c2ccccc2)oc2ccc3ccccc3c12,7,88*,·,·,·,·
Cc1ccc(Cl)cc1N1CCN(C(=O)c2cc3c(=O)[nH]c4ccccc4c3n2C)CC1,-7,48,-9,50*,-6,-3
O=C(Cn1cnc([N+](=O)[O-])n1)N/N=C/c1ccc(O)cc1O,16,52*,3,7,-9,1
O=C(c1ccc(F)cc1)N1CCN(S(=O)(=O)c2ccc(Br)cc2)CC1,14,4,-1,·,-3,16
O=C1C(O)=C(O)C(=O)c2ccccc21,61*,3,58*,·,80*,55*
CC(=O)N(/N=C1\Sc2ccccc2C1=O)c1ccccc1,74*,6,·,16,·,·
Cc1cc(C)c2c(c1)/C(=C/C(=O)c1ccc(Br)s1)C(=O)N2,20,84*,-1,20,-4,6
SMILES,SENP8 block-1,TRAIL sens C8,SENP8 block-2,PPC-1+TRAIL kill,SENP6 inh,SENP7 inh
O=C(Nc1nc2ccccc2n1CCN1CCCCC1)C1CCCCC1,18,55*,4,6,4,-1
COC(=O)NN=C1CCC(c2ccccc2)CC1 (stereo not given),4,0,0,·,-15,4
Cc1cc(NC(=O)CSc2nnc(-c3ccc4c(c3)OCCO4)o2)no1,7,49*,-2,45,-12,-1
Cc1cc(Cl)ccc1OCC(=O)OCC(=O)Nc1ccc(Cl)cn1,16,-9,·,·,·,·
O=C(c1ccccc1)c1ccc(O)c(O)c1O,47*,-13,·,·,·,·
Cc1[nH]c2ccc(C(=O)NCCCN(C)C3CCCCC3)cc2c1C,6,-10,-3,·,-2,7
COc1ccc(-c2cc(C(=O)OCC(=O)Nc3ccc4c(c3)OCO4)c3ccccc3n2)cc1,-403,56*,-11,31,5,3
COc1ccccc1N1CCN(C2CCCN(C(=O)c3cccc(-c4ccco4)c3)C2)CC1 (stereo not given),0,17,-10,·,-7,11
Cc1cccc(NS(=O)(=O)c2ccc3c(c2)Cc2cc(S(=O)(=O)Nc4cccc(C)c4C)ccc2-3)c1C,12,60*,·,8,·,·
CN1CCN(c2cc(-c3ccc4ccccc4c3)nc3ccnn23)CC1,i,14,·,·,·,·
CCOc1ccc(C(=O)NCC(=O)N2CCC3CCCCC3C2)cc1OCC (stereo not given),18,-3,6,·,13,-2
Cc1c(N2C(=O)/C(=C/c3ccc(N(C)C)cc3)N(C)C2=S)c(=O)n(-c2ccccc2)n1C,44*,-16,·,·,·,·
O=C(O)c1cccc(NS(=O)(=O)c2ccc3nnn(O)c3c2)c1,19,2,-7,11,14,-6
Cc1nc2nc(-c3ccc(Cl)cc3)cn2nc1C,-500,28,62*,0,69*,-6
CCCc1cc(=O)[nH]c(SCC(=O)c2cc(C)n(-c3c(C)n(C)n(-c4ccccc4)c3=O)c2C)n1,2,-10,1,8,-16,3
Cc1cccc(NC2=C/C(=N/S(=O)(=O)c3cccs3)c3ccccc3C2=O)c1,103*,95*,·,51*,·,·
COc1ccc(Cl)cc1NC(=O)Nc1ccccc1SC,10,-3,0,19,-8,0
COc1cccc(C(C)NC(=O)C2CCCC2)c1 (stereo not given),12,-3,-1,·,10,3
OC(c1ccco1)c1nc(-c2cccs2)cs1 (stereo not given),4,-3,·,·,·,·
CCCN(CCC)C(=O)C1CCN(c2ccc(S(=O)(=O)N3CCOCC3)cc2[N+](=O)[O-])CC1,15,-11,5,·,-8,2
O=C(Nc1cccc(-c2ccc(N3CCCCC3)nn2)c1)C(F)(F)F,-21,89*,34,·,34,6
